About 83,000 compounds went through this panel and 20% of them were active in at least one assay; those are over-represented in the sample as a whole.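 For each line, cells grew in 96-well plates with the test compound present at a single concentration for 48 hours.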 Calls of active or inactive are those of the source. How the source made its calls: active means growth percent below 10; inactive means the rest.
system: T-47D breast; experiment: NCI-60 one-dose screen, 48 h (100 = growth as untreated, 0 = no growth, -100 = all killed); conditions: 10 µM

SMILES	growth
CN(C)CCC1(c2ccccc2)CCN(C)C1=O (stereo unspecified)	104% (inactive)
COc1ccc(/C=C/c2nnc(/C=C/c3ccc(OC)c(OC)c3)o2)cc1OC	19.5% (inactive)
CN(C)c1ccc(/C=N/NC(=O)c2ccccc2Nc2cccc(C(F)(F)F)c2)cc1	75.6% (inactive)
CN(C)CCOc1ccc(-c2nc3sccn3c2-c2ccnc(S(C)(=O)=O)n2)cc1	110% (inactive)
COc1ccc(CCN2CCC(Nc3nc4ccccc4n3Cc3ccc(F)cc3)CC2)cc1	-3.86% (active)
O=C(CN(C1CCCCC1)C1CCCCC1)Nc1ccc(S(=O)(=O)c2ccc(NC(=O)CN(C3CCCCC3)C3CCCCC3)cc2)cc1	-38.1% (active)
COc1ccc2nc(-c3ccc(Cl)cc3)cc(-c3nnc(SC/C(=N\O)c4ccccc4)n3-c3ccccc3)c2c1	63.5% (inactive)
Cc1cc(CSc2ccccc2C(=O)N2CC=C(c3ccccc3)CC2)on1	75.5% (inactive)
CCOC(=O)c1cc(C(=O)c2cc(OC)c(OC)c(OC)c2)n2nc(C)ccc12	93.6% (inactive)
O=C(O)c1ccc(-n2cc(CNc3ccc(Cl)cc3)c(-c3ccccc3)n2)cc1	89.4% (inactive)
CNC(=O)c1cc(Oc2ccc3c(c2)sc2nc(-c4ccc(N)cc4)cn23)ccn1	36.1% (inactive)
Nc1ccc(CC[C@H]2CCC/C=C/[C@@H]3C[C@H](O)C[C@H]3[C@H](O)/C=C/C(=O)O2)cc1	10.2% (inactive)
CNC(=O)c1cn(C2CC2)c2cc(N3CCN(C(=O)c4cc(OC)c(OC)c(OC)c4)CC3)c(F)cc2c1=O	79% (inactive)
CN1CCN(C2=Nc3ccccc3Oc3ccc(Cl)cc32)CC1	81.3% (inactive)
COc1ccc(Cc2cnc(N)nc2N)cc1OC	101% (inactive)
COc1ccc(C(c2ccc(OCCN(C)C)cc2)c2cc3ccccc3c3ccccc23)cc1 (stereo unspecified)	21.8% (inactive)
O=C(N/N=C/c1ccc(Cl)cc1)c1ccccc1Nc1cccc(C(F)(F)F)c1	109% (inactive)
CC(=O)O[C@@]12CO[C@@H]1C[C@H](O)[C@@]1(C)C(=O)[C@H](O)C3=C(C)[C@@H](OC(=O)[C@H](O)[C@@H](NC(=O)OC(C)(C)C)c4ccccc4)C[C@@](O)([C@@H](OC(=O)c4ccccc4)C12)C3(C)C (stereo partly specified)	65.2% (inactive)
CS(=O)(=O)c1nccc(-c2c(-c3cccc(OCCc4ccccc4)c3)nc3sccn23)n1	92.4% (inactive)
C(=N\Nc1ncnc2sc3c(c12)CCNC3)/c1cccc2ccccc12	103% (inactive)
CNS(=O)(=O)Oc1ccc(-c2sc3cc(OS(=O)(=O)NC)ccc3c2C(=O)c2ccc(OCCN3CCCCC3)cc2)cc1	60.8% (inactive)
CCCCC/C=C/C/C=C/CCCCCCCC1=NC(C)(C)CN1C(C)C	16.5% (inactive)
C#C[C@]1(O)CCC2C3CCc4cc(OC5CCCC5)ccc4C3CC[C@@]21C (stereo partly specified)	84% (inactive)
O=C(N/N=C/c1c(Cl)cccc1Cl)c1ccccc1Nc1cccc(C(F)(F)F)c1	94.4% (inactive)
COc1cccc(-c2nc3sccn3c2-c2cccc(S(C)(=O)=O)c2)c1	98.7% (inactive)
CC(=O)Nc1ccc(S(=O)(=O)c2ccnc3cc(Cl)ccc23)cc1	72.5% (inactive)
